This passage reports growth inhibition results from PubChem BioAssay (NCI).

Assay [1] is described as follows: NCI Yeast Anticancer Drug Screen. Data for the rad50 strain (AID 155).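 Note: 0% = growth of vehicle-only cultures of the same strain.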 The following applies: S. cerevisiae rad50 strain growth inhibition, hits give high values. In a few lines: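 Growth of the mutant yeast was measured after compound exposure and referenced to vehicle-treated cultures.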
Assay [2] can be described thus: NCI Yeast Anticancer Drug Screen. Data for the sgs1 mgt1 strain (AID 161).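 Note: 0% = growth of cultures given vehicle only.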 To be noted: S. cerevisiae sgs1 mgt1 strain, hits give high values. A digest of the protocol: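 Genetically altered yeast, compound exposure, growth inhibition relative to vehicle.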
Assay [3] is described as follows: NCI Yeast Anticancer Drug Screen. Data for the cln2 rad14 strain (AID 165).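 Note: 0% = growth equal to vehicle treated cultures.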 The following applies: S. cerevisiae cln2 rad14 strain, hits give high values. In a few lines:
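cln2 rad14 yeast strain; compound exposure; growth inhibition read vs vehicle controls.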

Assay [4] is described as follows: NCI Yeast Anticancer Drug Screen. Data for the bub3 strain (AID 167). To be noted: S. cerevisiae bub3 mutant strain, hits give high values. A digest of the protocol: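 Whole-cell yeast assay. The mutant strain was incubated with compounds, and growth inhibition was determined by comparison with vehicle-treated cells.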
Assay [5] is described as follows: NCI Yeast Anticancer Drug Screen. Data for the mlh1 rad18 strain (AID 175). To be noted: S. cerevisiae mlh1 rad18 strain growth inhibition, hits give high values. In a few lines: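 Yeast w/ defined DNA-repair lesions; compound exposure; growth vs vehicle controls → % inhibition.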
Assay [6] can be described thus: NCI Yeast Anticancer Drug Screen. Data for the mec2-1 strain (AID 157). To be noted: S. cerevisiae mec2-1 strain, hits give high values. A digest of the protocol:
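Yeast mec2-1 mutant treated with compound. Readout: growth inhibition vs vehicle controls.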

Where [7] appears, read: at 5.0 µM (retest, dose inferred, filed as 0.5).
The mark [8] stands for this setting: at 50.0 µM (retest, dose inferred, filed as 5.0).

Several values for one entry are separate records, joined by “and”; a condition that tells them apart may be missing. Identical values can stand only once. About 79,000 compounds went through this panel and 15% of them were active in at least one assay; those are over-represented in the sample as a whole. Values without a mark were called inactive. Activity calls are given as the source filed them. Cut-off read from the data, not from the text of the source: active = growth inhibition above about 70%; inactive = the rest.

For the compound `Cc1cc2c(cc1C)[n+]([O-])c(-c1c(Cl)cccc1Cl)c(N)[n+]2[O-]`, the growth inhibition was 13% in assay [1] (setting [7]); 88% (active) in assay [1] (setting [8]); 82.5% (active) in assay [1] (at 50.0 µM); 40% in assay [2] (setting [7]); 100% (active) in assay [2] (setting [8]); 79.4% (active) in assay [2] (at 50.0 µM). Further, the growth inhibition in assay [3] (setting [7]) is 18%; in assay [3] (setting [8]) it was 77% (active); in assay [3] (at 50.0 µM) it was 69%; in assay [4] (setting [7]) it was 56%; in assay [4] (setting [8]), 99% (active); in assay [4] (at 50.0 µM), 93.5% (active). Further, the growth inhibition is 45% in assay [5] (setting [7]), 98% (active) in assay [5] (setting [8]) and 93.7% (active) in assay [5] (at 50.0 µM).

As to `O=C(Cc1nc2ccccc2s1)Nc1ccc2ccccc2c1`, the growth inhibition in assay [1] (setting [7]) is -8%; in assay [1] (setting [8]) it was 99% (active); in assay [1] (at 50.0 µM), 98% (active); in assay [2] (setting [7]) it was 31%; in assay [2] (setting [8]) it was 99% (active); in assay [2] (at 50.0 µM), 97.8% (active). For the same compound, the growth inhibition in assay [3] (setting [7]) was -1%; in assay [3] (setting [8]), 99% (active); in assay [3] (at 50.0 µM), 95.3% (active); in assay [4] (setting [7]), 12%; in assay [4] (setting [8]), 99% (active); in assay [4] (at 50.0 µM), 97.8% (active). Also, the growth inhibition in assay [5] (setting [7]) is 13%; in assay [5] (setting [8]) it was 99% (active); in assay [5] (at 50.0 µM), 97.8% (active).

With `CCC[CH2][Sn]([CH2]CCC)([O]C(=O)c1cc(F)cc(F)c1)[O][Sn]([CH2]CCC)([CH2]CCC)[O]C(=O)c1cc(F)cc(F)c1`, the growth inhibition was 57% in assay [6] (setting [7]); 97% (active) in assay [6] (setting [8]); 88.7% (active) in assay [6] (at 50.0 µM); 40% in assay [2] (setting [7]); 95% (active) in assay [2] (setting [8]); 89.7% (active) in assay [2] (at 50.0 µM). Moreover, the growth inhibition in assay [3] (setting [7]) is 30%; in assay [3] (setting [8]) it was 88% (active); in assay [3] (at 50.0 µM) it was 85.8% (active); in assay [4] (setting [7]) it was 49%; in assay [4] (setting [8]), 99% (active); in assay [4] (at 50.0 µM) it was 89% (active). Further, the growth inhibition in assay [5] (setting [7]) was 44%; in assay [5] (setting [8]), 96% (active); in assay [5] (at 50.0 µM), 87.7% (active).

Consider `Nc1ccc(C(=O)N/C(=C\c2ccc3c(c2)OCO3)c2nc3ccccc3s2)cc1`, for which the growth inhibition in assay [6] (setting [7]) was -2%; in assay [6] (setting [8]) it was 99% (active); in assay [6] (at 50.0 µM), 98.5% (active); in assay [2] (setting [7]), 54%; in assay [2] (setting [8]), 99% (active); in assay [2] (at 50.0 µM), 98.2% (active). The growth inhibition is 15% in assay [3] (setting [7]); 98% (active) in assay [3] (setting [8]); 96.3% (active) in assay [3] (at 50.0 µM); 32% in assay [4] (setting [7]); 98% (active) in assay [4] (setting [8]); 97.4% (active) in assay [4] (at 50.0 µM). Also, the growth inhibition in assay [5] (setting [7]) was 30%; in assay [5] (setting [8]) it was 98% (active); in assay [5] (at 50.0 µM), 98.4% (active).

On to `O=C(CC(=O)c1ccccc1)CC(=O)c1ccccc1`, for which the growth inhibition in assay [1] (setting [7]) is 31%; in assay [1] (setting [8]), 81% (active); in assay [1] (at 50.0 µM), 87.7% (active); in assay [2] (setting [7]), 38%; in assay [2] (setting [8]) it was 85% (active); in assay [2] (at 50.0 µM) it was 74.7% (active). Further, the growth inhibition was 31% in assay [3] (setting [7]); 55% in assay [3] (setting [8]); 65.9% in assay [3] (at 50.0 µM); 44% in assay [4] (setting [7]); 95% (active) in assay [4] (setting [8]); 88.7% (active) in assay [4] (at 50.0 µM). Further, the growth inhibition is 38% in assay [5] (setting [7]), 95% (active) in assay [5] (setting [8]) and 84% (active) in assay [5] (at 50.0 µM).

`CCCCC1C(=O)N2c3ccccc3-c3ccccc3N2C1=O`: the growth inhibition in assay [1] (setting [7]) was -5%; in assay [1] (setting [8]) it was 30%; in assay [1] (at 50.0 µM) it was 65.5%; in assay [6] (setting [7]), 4%; in assay [6] (setting [8]) it was 33%; in assay [6] (at 50.0 µM) it was 6.8%. The growth inhibition in assay [2] (setting [7]) was -3%; in assay [2] (setting [8]), 23%; in assay [2] (at 50.0 µM) it was 43.2%; in assay [4] (setting [7]), 6%; in assay [4] (setting [8]), 10%; in assay [4] (at 50.0 µM), 17.4%. Moreover, the growth inhibition in assay [5] (setting [7]) was 0%; in assay [5] (setting [8]) it was 34%; in assay [5] (at 50.0 µM), 35%.

As for `Cc1ccc[n+](CC(=O)C2CCC3C4CC=C5CC(O)CCC5(C)C4CCC23C)c1` (stereo not drawn), the growth inhibition is 1% in assay [6] (setting [7]); 24% in assay [6] (setting [8]); 98.2% (active) in assay [6] (at 50.0 µM); 5% in assay [2] (setting [7]); 64% in assay [2] (setting [8]); 98.8% (active) in assay [2] (at 50.0 µM). The growth inhibition in assay [3] (setting [7]) is 6%; in assay [3] (setting [8]), 25%; in assay [3] (at 50.0 µM), 90.1% (active); in assay [4] (setting [7]), 3%; in assay [4] (setting [8]), 27%; in assay [4] (at 50.0 µM) it was 96.8% (active). In addition, the growth inhibition was -4% in assay [5] (setting [7]), 24% in assay [5] (setting [8]) and 98% (active) in assay [5] (at 50.0 µM).

With `N#CC(C#N)C(c1ccccc1)c1ccccc1`, the growth inhibition was -4% in assay [1] (setting [7]); 5% in assay [1] (setting [8]); 13.1% in assay [1] (at 50.0 µM); 1% in assay [2] (setting [7]); -41% in assay [2] (setting [8]); 11% in assay [2] (at 50.0 µM). Also, the growth inhibition was -3% in assay [3] (setting [7]); -10% in assay [3] (setting [8]); -1.1% in assay [3] (at 50.0 µM); 0% in assay [4] (setting [7]); 0% in assay [4] (setting [8]); 1.75% in assay [4] (at 50.0 µM). For the same compound, the results for the growth inhibition in assay [5] (setting [7]), in assay [5] (setting [8]) and in assay [5] (at 50.0 µM) were -1%, 2% and 10.5%, respectively.

On to `Cc1ccnc(N)c1`, for which the growth inhibition in assay [1] (at 50.0 µM) is -10.2% and -13.3% and 9.05%; in assay [6] (at 50.0 µM), -3.4% and -17.8% and 11.4%; in assay [2] (at 50.0 µM) it was 2.2% and -19.4% and -6.3%; in assay [3] (at 50.0 µM), -34.4% and -28.6% and -33.6%; in assay [4] (at 50.0 µM) it was 0.95% and 7.15% and -8.9%; in assay [5] (at 50.0 µM), 1.35% and 16.1% and 1.85%.

As for `NC(CC(=O)O)c1ccccc1` (stereo not drawn), the growth inhibition in assay [1] (at 50.0 µM) is 6.2% and -0.2% and -0.5%; in assay [6] (at 50.0 µM), 8.8% and -3.45% and -4.3%; in assay [2] (at 50.0 µM), -5.95% and 2.35% and -0.05%; in assay [3] (at 50.0 µM), 14.2% and -33.1% and -4.9%; in assay [4] (at 50.0 µM), -12.7% and -10.4% and -18.2%; in assay [5] (at 50.0 µM), -8.9% and 9.75% and -24.9%.

`[Cl][Co][Cl].[NH-]CC[N-]CC[N-]CC[NH-]`: the growth inhibition in assay [1] (at 50.0 µM) was 29.6% and -6.2% and 5.8%; in assay [6] (at 50.0 µM) it was 16.8% and -10.4% and 22.6%; in assay [2] (at 50.0 µM), 13.9% and 16.4% and 32.5%; in assay [3] (at 50.0 µM) it was 28.4% and 16.1% and 18.5%; in assay [4] (at 50.0 µM), 14.1% and 19.4% and 25.4%; in assay [5] (at 50.0 µM), 6.35% and 12.3% and 47%.

As to `N=c1n(CC(=O)NC23CC4CC(CC(C4)C2)C3)c2ccccc2n1Cc1ccc(Cl)cc1`, the growth inhibition in assay [1] (setting [7]) was 33%; in assay [1] (setting [8]), 33%; in assay [1] (at 50.0 µM) it was 92.5% (active); in assay [2] (setting [7]) it was 14%; in assay [2] (setting [8]), 14%; in assay [2] (at 50.0 µM), 93.4% (active). Besides, the growth inhibition in assay [3] (setting [7]) is -2%; in assay [3] (setting [8]), -2%; in assay [3] (at 50.0 µM), 92.4% (active); in assay [4] (setting [7]) it was -2%; in assay [4] (setting [8]) it was -2%; in assay [4] (at 50.0 µM), 91.4% (active). The growth inhibition in assay [5] (setting [7]) was 13%; in assay [5] (setting [8]), 13%; in assay [5] (at 50.0 µM), 90.3% (active).
